# A selection: hits, their analogues and other compounds. The true share with any hit is near 3.1%.
# mIDH1 inhibitor – human IDH1 R132H inhibition; IDH1-R132H enzyme, NADPH consumption, diaphorase/resazurin fluorescence; Potency, µM (series often up to 76.6 µM), most hits filed as inhibitors; O75874; actives 0.093% (n = 390,000); note: nearly all actives have a fitted effect of over 65% in size
#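 IDH1-R132H (0.5 ug/mL dispensed) in pH 7.5 Tris buffer was preincubated 30 min with compound, then given a substrate mix of 0.016 mM NADPH and 2 mM alpha-KG for 80 min at room temperature; remaining NADPH was read by diaphorase/resazurin fluorescence.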
# TrxR1 inh – rat TrxR1 inhibition. actives 1% (n = 390,000). recombinant rTrxR1, NADPH fluorescence consumption, selenite substrate. Potency, µM (highest dose often 114 µM), usual class: inhibitors. AID 588453; note: nearly all actives have a fitted effect of over 65% in size
#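 Rat TrxR1 (90 nM in the dispensed reagent) was pre-reduced with 400 uM NADPH for 5 min at room temperature, then incubated with compound for 15 min. After 400 uM selenite was added, NADPH fluorescence (Ex 340/Em 450 nm) was followed for 8 min.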
# Mito fusion act – blocks mitochondrial division or promotes mitochondrial fusion. S. cerevisiae fusion-defective mutant growth rescue, CellTiterGlo 48 h. Potency, µM (titrated, usually from 46.1 µM), most hits filed as activators. actives 0.23% (n = 320,000). AID 485298; note: nearly all actives have a fitted effect of over 45% in size
#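 Compounds are tested for their ability to restore growth of mitochondrial fusion-defective yeast strains at non-permissive 37C in YPEG medium over 48 hours. Viability is quantified by luciferase luminescence.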
# A549 tox-1 – counter-screen for Nrf2 inhibitors: cytotoxicity in A549 cells. A549 ARE-Fluc cells, CellTiter-Fluor viability, 18-24 h. Potency, µM (series often up to 46 µM), actives largely listed as inhibitors. actives 0.16% (n = 390,000)
#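 A549 ARE_Fluc cells in 5% FBS OPTI-MEM were exposed to compounds in concentration-response for 18-24 h at 37 deg C. Viability was read by CellTiter-Fluor fluorescence (Ex 405/Em 525) after 30 min, before the luciferase read.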
# Nrf2 block – Nrf2 pathway inhibition | A549 ARE-Fluc reporter, luciferase luminescence, 18-24 h | Potency, µM (doses to about 46 µM), most hits filed as inhibitors | actives 2.1% (n = 360,000); note: nearly all actives have a fitted effect of over 60% in size
#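 Reporter: ARE-Fluc in A549. Exposure: 18-24 h, 37 °C, 5% CO2, 5% FBS OPTI-MEM. Readouts: fluorescent cytotoxicity (CellTiter-Fluor), then luminescent Nrf2 signal after BugLite.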
# TrxR1 substrate – is turned over as a substrate by rat TrxR1 | O89049 | purified TrxR1 substrate turnover, NADPH consumption readout | Potency, µM (highest dose often 114 µM) | actives 0.01% (n = 390,000) | AID 588456; note: nearly all actives have a fitted effect of over 50% in size
#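 Rat TrxR1, dispensed at 90 nM, was prereduced with 400 uM NADPH (final) for 5 min at ~22 deg C, then incubated with compound 15 min before 400 uM selenite. A first-read NADPH fluorescence drop versus no-compound background flagged substrates.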
# FLuc counter 3 – counter-screen for Nrf2 inhibitors: firefly luciferase enzyme inhibition; shares compounds with Nrf2 block; purified firefly luciferase, luminescence inhibition; Potency, µM (highest dose often 57.5 µM), most hits filed as inhibitors; actives 4% (n = 1,400); AID 720522; note: nearly all actives have a fitted effect of over 65% in size
# Target sequence (P08659 whole entry, looked up): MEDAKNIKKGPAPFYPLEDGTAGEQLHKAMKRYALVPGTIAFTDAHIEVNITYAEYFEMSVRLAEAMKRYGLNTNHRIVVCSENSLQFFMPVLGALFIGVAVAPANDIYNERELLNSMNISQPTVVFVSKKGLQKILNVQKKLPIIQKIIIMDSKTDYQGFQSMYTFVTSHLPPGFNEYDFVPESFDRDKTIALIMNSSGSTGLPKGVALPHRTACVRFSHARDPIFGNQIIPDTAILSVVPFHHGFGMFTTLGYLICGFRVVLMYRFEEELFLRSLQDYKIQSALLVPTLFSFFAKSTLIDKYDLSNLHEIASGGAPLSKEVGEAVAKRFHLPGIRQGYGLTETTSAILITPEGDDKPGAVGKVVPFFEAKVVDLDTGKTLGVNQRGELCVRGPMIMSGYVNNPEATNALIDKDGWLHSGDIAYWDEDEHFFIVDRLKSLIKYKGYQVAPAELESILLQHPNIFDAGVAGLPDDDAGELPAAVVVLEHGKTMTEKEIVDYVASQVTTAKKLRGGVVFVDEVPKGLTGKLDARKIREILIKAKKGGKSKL
# A549 tox-2 – A549 cytotoxicity, Nrf2 inhibitor counterscreen; shares compounds with Nrf2 block; A549 ARE-Fluc cells, cytotoxicity counterscreen; Potency, µM (series often up to 46.1 µM), hits mostly inhibitors; actives 2% (n = 1,400);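 note: cells exposed to compounds for 18 to 24 hours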
# Nrf2 ARE inh – reduces Nrf2 ARE reporter signal in A549 cells; Potency, µM (doses to about 46.1 µM), actives largely listed as inhibitors; shares compounds with Nrf2 block; actives 74% (n = 1,400); A549 ARE-firefly luciferase reporter, luminescence; AID 720524; note: nearly all actives have a fitted effect of over 65% in size
# Numbers stand for hits; 0 = inactive; ? = inconclusive; - = no result given; [ ] = remark or other dose. Calls come from the whole dose curve; as a rule, active = well fitted curve in the direction sought with a large enough effect; inconclusive = small, poorly fitted or top-dose-only effect, or another doubt; inactive = no such curve, though single readings can be large; an effect the other way counts as inactive or inconclusive.
SMILES,mIDH1 inhibitor,TrxR1 inh,Mito fusion act,A549 tox-1,Nrf2 block,TrxR1 substrate,FLuc counter 3,A549 tox-2,Nrf2 ARE inh
O=C(N/C(=C/c1cccc(Br)c1)c1nc(=S)[nH][nH]1)c1ccccc1,0,0,0,0,0,0,-,-,-
CN(C)S(=O)(=O)c1cccc(NC(=O)c2cccc(S(=O)(=O)N3CCc4ccccc43)c2)c1,0,0,0,0,4.61µM,0,0,0,16.4µM
COc1cc(/C=C2\COC/C(=C\c3cc(OC)c(OC)c(OC)c3)C2=O)cc(OC)c1OC,0,0,0,0,5.8µM,0,0,0,0.12µM
Cc1c(Cl)cccc1NC(=O)CSc1nc(=O)[nH]c2c1CCCC2,0,0,-,0,-,0,-,-,-
Cc1c(CCO)c(=O)n2c([nH]c3ccccc32)c1C#N,0,0,0,0,0,0,-,-,-
COc1ccc(COC(=O)c2[nH]c3c(c2C)C(=O)CC(c2ccc(OC)c(OC)c2)C3)cc1 (stereo unspecified),0,0,-,0,6.5µM,0,0,0,6.5µM
Nc1cc(S(=O)(=O)N2CCOCC2)ccc1Oc1cccc(Br)c1,0,0,0,0,8.2µM,0,0,0,8.2µM
Cc1ccc(C(C(=O)NC2CCCCC2)N(C(=O)c2csnn2)c2ccccc2F)o1 (stereo unspecified),0,0,0,0,0,0,-,-,-
CC(C)(C)OC(=O)Cc1nnc(-c2cc3ccccc3[nH]2)o1,-,-,-,0,?,-,-,-,-
CC(C)Cc1nc(N2CCN(C(=O)c3ccco3)CC2)c(C#N)c2c1CCCC2,0,0,0,?,?,0,-,-,-
COc1ccc(CCNC(=O)C(C)n2nc(C)c3c(C)n(-c4ccc(C)cc4)nc3c2=O)c(OC)c1 (stereo unspecified),0,0,0,?,5.8µM,0,0,0,5.8µM
O=C(NC1CCCC1)c1cc(COc2ccc3ncccc3c2)on1,0,0,0,0,6.5µM,0,0,0,3.7µM
COc1ccc(C(=O)Nc2ccc3nc(SCC(=O)N4CCCC4)sc3c2)cc1,0,0,-,0,0,0,-,-,-
O=C(c1cc(COc2ccc3ncccc3c2)on1)N1CCCCCC1,0,0,0,0,3.7µM,0,?,0,6.5µM
Cc1ccc(Nc2nc(Nc3ccc(Cl)cc3)nc(N3CCOCC3)n2)cc1,-,0[0.0914 µM],-,0,0,0,-,-,-
CN(Cc1ccccc1)C(=O)c1ccc(NC(=O)Cc2ccc(NC(=O)C3CCCN(C(=O)CCc4ccccc4)C3)cc2)cc1 (stereo unspecified),0,0,-,0,2.6µM,0,0,0,1.6µM
CC(C)CC(=O)N1C/C=C\C[C@@H](c2ccc(Cl)cc2)N(Cc2ccc(Cl)cc2)C(=O)[C@@H]1Cc1ccccc1,-,0,-,-,-,0,-,-,-
O=S(=O)(c1ccc2c(c1)OCCO2)N1CCC(c2nc3ccccc3s2)CC1,0,0,0,0[1.84 µM],3.26µM,0,0,0,0
CCC(C)NC(=O)c1ccc2nc(Cc3ccccc3)oc2c1 (stereo unspecified),0,0,-,0,-,0,-,-,-
Cc1ccc(-c2csc(Cc3nc(-c4cc5ccccc5oc4=O)cs3)n2)cc1,0,0,0,0,4.6µM,0,0,0,7.3µM
CN(Cc1ccc(OC(F)F)cc1)C(=O)c1cccc(S(=O)(=O)N2CCN(c3ccccc3)CC2)c1,0,0,-,0,4.6µM,0,0,0,-
COc1ccc(CNC(=O)c2cc3c(C)nc4ccccc4c3o2)c(OC)c1,0,0,0,0,5.2µM,0,0,0,-
O=C(O)CCC(=O)N1N=C(c2c(-c3ccccc3)c3cc(Cl)ccc3[nH]c2=O)CC1c1ccco1 (stereo unspecified),0,0,0,0,0,0,-,-,-
O=C(COc1ccccc1C(=O)Nc1ccccc1)Nc1ccccc1Cl,-,0,-,-,-,0,-,-,-
Cc1ccnc(NC(=O)CCCOc2cc(=O)n(C)c3ccccc23)c1,0,0,0,?,4.11µM,0,0,?,5.8µM
SMILES,mIDH1 inhibitor,TrxR1 inh,Mito fusion act,A549 tox-1,Nrf2 block,TrxR1 substrate,FLuc counter 3,A549 tox-2,Nrf2 ARE inh
COc1ccc([C@@]23Oc4cc(OC)cc(OC)c4[C@]2(O)[C@H](O)[C@H](C(=O)N(C)C)[C@H]3c2ccccc2)cc1,0,0,-,?,0.021µM,0,0,?,0.015µM
CCCCOc1ccccc1NC(=O)c1scc2c1OCCO2,0,0,0,0,5.2µM,0,0,0,0
C[C@@H]1[C@H](c2ccccc2)OCCS(=O)(=O)N1Cc1ccccc1F,-,0,-,-,-,0,-,-,-
COc1ccc(-c2c[n+]3c(n2-c2ccccc2)SCC3)cc1,0,0,0,0,2.06µM,0,0,0,7.31µM
CC1(C)CC2CC(C)(CN2S(=O)(=O)c2ccc(C(=O)Nc3cccc(S(=O)(=O)N4CCOCC4)c3)cc2)C1 (stereo unspecified),0,0,0,0,2.3µM,0,0,0,2.1µM
Cc1ccc(OCC(=O)NCCCNC(=O)c2cccnc2)cc1,0,0,0,0,1.8µM,0,0,0,0
O=C(NCc1ccccc1)C(=O)NCC1OCCN1S(=O)(=O)c1ccc2c(c1)OCCO2 (stereo unspecified),0,0,0,0,0,0,-,-,-
CC1Cn2c(C(=O)NCc3ccccc3Cl)cc3cccc(c32)S1 (stereo unspecified),0,0,-,0,0,0,-,-,-
CN(C)c1ccc(/C=C2\C=Cc3ccccc32)c(F)c1,-,0,-,-,-,0[0.0914 µM],-,-,-

# From PubChem BioAssay
